Where “and” joins values, the source holds several entries; their conditions need not be identical. Equal entries are not always repeated. This is part of a sample that, as a whole, favours compounds with a hit. Of some 79,000 tested, about 15% had one in any assay. Values without a mark were called inactive. Calls of active or inactive are those of the source. Rule as the data show it: active = growth inhibition above about 70%; inactive = the rest.
Legend:
[1] = NCI Yeast Anticancer Drug Screen. Data for the rad50 strain (AID 155);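 also: 0% = growth of vehicle-only cultures of the same strain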; details: S. cerevisiae rad50 strain growth inhibition, hits give high values
Method in brief: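 Inhibition values express reduced yeast growth in compound-treated cultures relative to vehicle-treated controls.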

[2] = NCI Yeast Anticancer Drug Screen. Data for the mec2-1 strain (AID 157); details: S. cerevisiae mec2-1 strain, hits give high values
Method in brief: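 Mutant yeast (mec2-1) grown with compound; growth inhibition relative to vehicle control reported.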

[3] = NCI Yeast Anticancer Drug Screen. Data for the sgs1 mgt1 strain (AID 161);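 also: 0% = growth of cultures given vehicle only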; details: S. cerevisiae sgs1 mgt1 strain, hits give high values
Method in brief: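 This yeast growth screen uses a strain with defined DNA-repair lesions; compound-treated growth is compared with vehicle-treated growth.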

[4] = NCI Yeast Anticancer Drug Screen. Data for the cln2 rad14 strain (AID 165);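 also: 0% = growth equal to vehicle treated cultures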; details: S. cerevisiae cln2 rad14 strain, hits give high values
Method in brief: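 Readout is yeast growth inhibition versus vehicle-treated controls, using a strain with cln2 and rad14 alterations exposed to compound.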

[5] = NCI Yeast Anticancer Drug Screen. Data for the bub3 strain (AID 167); details: S. cerevisiae bub3 mutant strain, hits give high values
Method in brief: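 Steps: expose the mutant yeast strain to compound; grow alongside vehicle-treated cultures; measure growth; express inhibition against the vehicle cultures.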

[6] = NCI Yeast Anticancer Drug Screen. Data for the mlh1 rad18 strain (AID 175); details: S. cerevisiae mlh1 rad18 strain growth inhibition, hits give high values
Method in brief: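 Genetically defined yeast (DNA repair-deficient) exposed to compounds; growth inhibition determined relative to vehicle.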

[7] = at 5.0 µM (retest, dose inferred, filed as 0.5)
[8] = at 50.0 µM (retest, dose inferred, filed as 5.0)

SMILES	growth inhibition [1, 7]	growth inhibition [1, 8]	growth inhibition ([1]; at 50.0 µM)	growth inhibition [2, 7]	growth inhibition [2, 8]	growth inhibition ([2]; at 50.0 µM)	growth inhibition [3, 7]	growth inhibition [3, 8]	growth inhibition ([3]; at 50.0 µM)	growth inhibition [4, 7]	growth inhibition [4, 8]	growth inhibition ([4]; at 50.0 µM)	growth inhibition [5, 7]	growth inhibition [5, 8]	growth inhibition ([5]; at 50.0 µM)	growth inhibition [6, 7]	growth inhibition [6, 8]	growth inhibition ([6]; at 50.0 µM)
N#C[S-].[Ce+3].c1ccc(-c2ccccn2)nc1.c1ccc(-c2ccccn2)nc1.c1ccc(-c2ccccn2)nc1	63%	98% (active)	91.5% (active)	43%	99% (active)	94% (active)	51%	99% (active)	92.9% (active)	31%	93% (active)	91.5% (active)	55%	98% (active)	92.3% (active)	63%	98% (active)	91.4% (active)
c1cnc2c(c1)ccc1cccnc12	58% and 14%	97% (active) and 99% (active)	99.5% (active) and 99.2% (active)	32% and 27%	99% (active)	99.2% (active) and 98.9% (active)	50% and 13%	98% (active)	98.3% (active) and 99% (active)	6% and -24%	98% (active) and 90% (active)	98% (active) and 96.2% (active)	42% and 4%	98% (active) and 99% (active)	98.8% (active) and 99% (active)	52% and 17%	97% (active) and 98% (active)	98.8% (active)
CCOC(=O)NC(=S)[S][Sb]([S]C(=S)NC(=O)OCC)[S]c1nc2ccc(N=Nc3ccc(NS(=O)(=O)c4ccc(NC(=O)C(N5CC5)(N5CC5)N5CC5)cc4)cc3)cc2s1	70% (active)	99% (active)	99.2% (active)	33%	99% (active)	99.6% (active)	46%	99% (active)	99.5% (active)	16%	98% (active)	99% (active)	24%	99% (active)	99.3% (active)	80% (active)	99% (active)	99.2% (active)
Cc1ccc(C(Cc2ccc(N3C(N)=NC(N)=NC3(C)C)cc2)C(=O)Nc2ccc(S(=O)(=O)F)cc2)cc1 (stereo not given)	7%	99% (active)	99.2% (active)	45%	99% (active)	99.6% (active)	1%	99% (active)	99.8% (active)	7%	99% (active)	98.8% (active)	-1%	99% (active)	98.8% (active)	4%	99% (active)	99.5% (active)
CCCOc1ccc(/C=C/[N+](=O)[O-])cc1N	58%	99% (active)	99.2% (active)	52%	99% (active)	99.5% (active)	78% (active)	-8%	99.5% (active)	17%	99% (active)	98.9% (active)	34%	99% (active)	99.5% (active)	49%	99% (active)	99.3% (active)
c1ccc2c(c1)CCc1c-2[nH]c2ccccc12	-67%	79% (active)	72.2% (active)	-8%	77% (active)	36.4%	-9%	90% (active)	71.7% (active)	-60%	65%	51.8%	-48%	87% (active)	89.8% (active)	-43%	83% (active)	83.2% (active)
O=P1(Oc2ccccc2)C(c2ccccc2)C(c2ccccc2)=NN1c1ccccc1 (stereo not given)	29%	29%	90.7% (active)	12%	12%	91% (active)	23%	23%	89.2% (active)	23%	23%	90.8% (active)	5%	5%	90.1% (active)	11%	11%	89.6% (active)
CC1=C(CO)C(=O)OC(C(C)C2CCC3C4CC5OC56C(O)C(N5CC5)=CC(=O)C6(C)C4CCC23C)C1 (stereo not given)	-7%	43%	76.8% (active)	3%	49%	75.5% (active)	-2%	42%	70.2% (active)	23%	57%	28.9%	13%	77% (active)	75.2% (active)	-1%	78% (active)	69.8%
[Cl][Sn]([Cl])([c]1ccccc1)[c]1ccccc1.c1ccncc1.c1ccncc1	93% (active)	97% (active)	98% (active)	61%	99% (active)	99.1% (active)	94% (active)	99% (active)	99% (active)	71% (active)	98% (active)	98.8% (active)	92% (active)	98% (active)	97.9% (active)	95% (active)	96% (active)	98.7% (active)
COc1cc(C=Nc2ccc(-c3csc(COc4ccccc4)n3)cc2)ccc1N(CCCl)CCCl	12%	88% (active)	89.7% (active)	11%	92% (active)	88.1% (active)	8%	93% (active)	86.2% (active)	2%	85% (active)	84.2% (active)	17%	88% (active)	86% (active)	77% (active)	92% (active)	90.6% (active)
